Measured values: PubChem BioAssay AID504866 (Johns Hopkins Ion Channel Center, 2011)
The source made the active and inactive calls.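 The calls were made as follows: active = compound cutting the TRPC4 channel signal by more than 30% at some tested dose, with a fitted dose response curve; inactive = no inhibition at any dose, or no curve fitted.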

Target: Short transient receptor potential channel 4 (Mus musculus) (UniProt Q9QUQ5)
Assay: mouse TRPC4 blockers, membrane potential readout – cell-based, HEK293 TRPC4/mu-opioid, concentration-response, set 2, selectivity assay for TRPC6 selective inhibitor project, SAR follow-up (AID 504866)
Conditions: DAMGO, membrane potential dye; series mostly up to 20 µM

Short transient receptor potential channel 4 (Mus musculus), sequence (Q9QUQ5 whole entry, looked up): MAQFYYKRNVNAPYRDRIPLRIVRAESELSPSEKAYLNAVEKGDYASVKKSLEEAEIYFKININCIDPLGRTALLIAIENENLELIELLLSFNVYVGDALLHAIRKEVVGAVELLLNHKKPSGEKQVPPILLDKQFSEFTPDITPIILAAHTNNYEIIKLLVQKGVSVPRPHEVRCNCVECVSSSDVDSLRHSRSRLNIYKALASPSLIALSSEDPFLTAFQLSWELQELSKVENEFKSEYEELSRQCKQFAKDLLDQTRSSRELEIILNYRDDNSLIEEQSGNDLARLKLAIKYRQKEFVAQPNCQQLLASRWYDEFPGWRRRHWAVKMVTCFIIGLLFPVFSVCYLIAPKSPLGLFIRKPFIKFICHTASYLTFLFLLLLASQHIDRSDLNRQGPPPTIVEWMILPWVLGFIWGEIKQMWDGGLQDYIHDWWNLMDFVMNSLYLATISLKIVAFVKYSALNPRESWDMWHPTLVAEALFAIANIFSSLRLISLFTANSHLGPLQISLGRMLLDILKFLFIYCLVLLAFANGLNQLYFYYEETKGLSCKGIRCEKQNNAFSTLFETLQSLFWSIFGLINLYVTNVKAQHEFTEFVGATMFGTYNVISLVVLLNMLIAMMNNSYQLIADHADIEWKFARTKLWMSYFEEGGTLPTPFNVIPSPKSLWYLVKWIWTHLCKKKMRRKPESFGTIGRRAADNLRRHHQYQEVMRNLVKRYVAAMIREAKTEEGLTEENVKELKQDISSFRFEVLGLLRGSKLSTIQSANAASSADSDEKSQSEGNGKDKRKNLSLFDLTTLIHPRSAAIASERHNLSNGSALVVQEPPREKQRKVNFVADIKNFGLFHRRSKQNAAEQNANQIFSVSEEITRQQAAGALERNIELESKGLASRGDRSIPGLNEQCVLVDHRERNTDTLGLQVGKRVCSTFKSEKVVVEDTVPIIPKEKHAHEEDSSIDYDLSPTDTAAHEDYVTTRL

CN1CCN(Cc2ccc3nsnc3c2)CC1CCO (stereo unspecified)
outcome: inactive

OCCC1CN(Cc2ccc3nsnc3c2)CCN1C1CCCC1 (stereo unspecified)
outcome: inactive

CC(C)CN1CCN(Cc2ccc3nsnc3c2)CC1CCO (stereo unspecified)
outcome: inactive

O=S(=O)(Cc1cc(N2CCOCC2)nc(-c2ccccn2)n1)c1ccccc1
outcome: inactive

CN1CCC(N2CCN(Cc3ccc4nsnc4c3)CC2CCO)CC1 (stereo unspecified)
outcome: inactive

Cc1ccc(C)c(N2CCN(C(=O)c3ccc4nsnc4c3)CC2)c1
outcome: inactive

CC(C)CCN1CCN(Cc2ccc3nsnc3c2)CC1CCO (stereo unspecified)
outcome: inactive

CSCc1cc(N2CCOCC2)nc(-c2ccccn2)n1
outcome: inactive

O=S(=O)(Cc1cc(N2CCN(c3ccccc3)CC2)nc(-c2ccccn2)n1)c1ccccc1
outcome: inactive

Clc1ccc(SCc2cc(N3CCCCC3)nc(-c3ccccn3)n2)cc1
outcome: inactive

CC(C)N1CCN(Cc2ccc3nsnc3c2)CC1CCO (stereo unspecified)
outcome: inactive

CC(C)N1CCC(N2CCN(Cc3ccc4nsnc4c3)CC2CCO)CC1 (stereo unspecified)
outcome: inactive

CSCc1cc(N(C)c2ccccc2)nc(-c2ccccn2)n1
outcome: inactive

Cc1cccc(CN2CCN(Cc3ccc4nsnc4c3)CC2CCO)n1 (stereo unspecified)
outcome: inactive

Cc1ccccc1CN1CCN(Cc2ccc3nsnc3c2)CC1CCO (stereo unspecified)
outcome: inactive

OCCC1CN(Cc2ccc3nsnc3c2)CCN1CCCc1ccccc1 (stereo unspecified)
outcome: inactive
